From PubChem BioAssay
TDP1 inh: inhibitors of human tyrosyl-DNA phosphodiesterase TDP1. recombinant TDP1, AlphaScreen DNA substrate cleavage. Q9NUW8. Potency, µM (titrated, usually from 130 µM), inactives show at the top dose activity change, negative = inhibition, most hits filed as inhibitors. 350,000 tested, 0.28% active. AID 485290; note: potency is the fitted concentration of half-maximal effect; nearly all actives have a fitted effect of over 40% in size
Target sequence (Q9NUW8 whole entry, looked up): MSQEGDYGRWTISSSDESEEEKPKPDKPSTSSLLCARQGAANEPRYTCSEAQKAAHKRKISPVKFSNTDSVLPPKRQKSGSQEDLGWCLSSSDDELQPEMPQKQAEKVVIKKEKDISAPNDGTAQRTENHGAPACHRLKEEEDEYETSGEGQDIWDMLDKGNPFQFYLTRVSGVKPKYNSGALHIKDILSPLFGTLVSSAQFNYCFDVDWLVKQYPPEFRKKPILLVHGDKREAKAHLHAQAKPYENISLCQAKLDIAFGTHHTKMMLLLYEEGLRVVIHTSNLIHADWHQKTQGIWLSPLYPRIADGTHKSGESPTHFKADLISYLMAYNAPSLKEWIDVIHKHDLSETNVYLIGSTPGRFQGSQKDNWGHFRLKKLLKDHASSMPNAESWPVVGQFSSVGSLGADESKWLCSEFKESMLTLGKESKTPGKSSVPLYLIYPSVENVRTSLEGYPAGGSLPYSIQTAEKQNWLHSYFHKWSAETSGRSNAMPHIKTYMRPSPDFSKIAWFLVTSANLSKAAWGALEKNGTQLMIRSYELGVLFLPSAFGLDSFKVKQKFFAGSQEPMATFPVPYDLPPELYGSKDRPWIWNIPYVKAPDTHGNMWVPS
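Recombinant human Tdp1 (E. coli-expressed, 1 nM final) preincubated with compounds 15 min at room temperature, then 5'-biotin/3'-phosphotyrosine-FITC DNA substrate (15 nM final) added for 5 min. AlphaScreen beads (10 ug/ml final) added 10 min; cleavage lowers signal.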
DT40 TDP1 no CPT: qHTS for Inhibitors of human tyrosyl-DNA phosphodiesterase 1 (TDP1): qHTS in cells in absence of CPT. AID 686978, 2013. Potency, µM (titrated, usually from 46.2 µM), for inactives: top-dose activity change, negative = growth inhibition, usual class: inhibitors. 420,000 tested, 15% active. DT40 Tdp1-/- hTDP1 cells, no CPT, ATP luminescence, 48 h; note: potency is the fitted concentration of half-maximal effect; nearly all actives have a fitted effect of over 55% in size
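Chicken DT40 Tdp1-/- cells stably complemented with human TDP1 were seeded at 400 cells/well with DMSO in place of 20 nM camptothecin. After compound pinning, cells grew at least 48 hr at 37 °C; viability read by CellTiter-Glo luminescence.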
TDP1 cell CPT: DT40-hTDP1 cell growth loss with CPT. chicken DT40 Tdp1-/-;hTDP1 cells + 20 nM CPT, ATP luminescence, 48 h. 420,000 tested, 12% active. Potency, µM (titrated, usually from 46.2 µM), inactives show top-dose activity change, negative = growth inhibition, most hits filed as inhibitors; note: potency is the fitted concentration of half-maximal effect; nearly all actives have a fitted effect of over 55% in size
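Chicken DT40 Tdp1-/- cells stably complemented with human TDP1 were seeded at 400 cells/well in medium containing 20 nM camptothecin, exposed to pin-transferred compounds, and grown at 37 °C for at least 48 hr. Viability was read as ATP luminescence.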
Giardia killer: Giardia lamblia killing; Giardia lamblia trophozoite viability; activity change, % at 7.66 µM, hits read low; AID 540267; 340,000 tested, 0.15% active; in the data active = activity change below about -80%; inconclusive = between about -30% and that limit;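 note: parasites exposed to compound for two days anaerobically before the ATP read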
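Trophozoites 100 cells/well + cpd; 48 hrs, 37 deg C, anaerobic. ATPLite 1-Step added, 15-30 min RT, luminescence read (ATP-based viability).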
IL-1B inflam inh: blocks inflammasome-driven IL-1 beta release; AID 743279; THP-1 LPS/ATP IL-1B secretion, AlphaLISA, 16 h; stronger effect = lower value; 360,000 tested, 4.7% active; activity change, % at 57.5 µM; in the data active = activity change below about -50%; inconclusive = mostly about -30% to -49%
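Secreted IL-1B measured by AlphaLISA bead assay after 16 h compound exposure of THP-1 cells; compounds (final up to 57.5 uM) added 1 h before LPS (250 ng/mL) and ATP (1.25 mM) stimulation; lower signal means less secretion.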
ELG1 repair inh: blocks ELG1-dependent DNA repair in HEK293T cells. HEK293T ELG1-luciferase reporter, luminescence, 16 h; DNA damage induced by 5-fluorouridine. Potency, µM (doses to about 46.1 µM), for the others: at the top dose activity change, negative = inhibition, hits mostly inhibitors. 330,000 tested, 2.3% active. AID 504467; note: potency is the fitted concentration of half-maximal effect; nearly all actives have a fitted effect of over 55% in size
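Cells (2,000 per well) received 5-fluorouridine plus test compound or DMSO and were incubated 16 hr at 37 °C, 5% CO2. Luciferase activity was read by luminescence 30 min after ONE-Glo addition; signal suppression marked inhibition of damage-induced ELG1 function.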
Starred values were filed as active, the others as inactive; i = inactive; ? = inconclusive; / = no result given; [ ] = dose if it differs, or a comment. This is a sample that favours compounds with a hit; in the whole collection about 19% have one here. Unless noted, calls come from the whole dose curve; as a rule, active = well fitted curve in the direction sought with a large enough effect; inconclusive = small, poorly fitted or top-dose-only effect, or another doubt; inactive = no such curve, though single readings can be large; an effect the other way counts as inactive or inconclusive. % is set by controls: 0 for no effect and ±100 for the full control effect.

SMILES	TDP1 inh	DT40 TDP1 no CPT	TDP1 cell CPT	Giardia killer	IL-1B inflam inh	ELG1 repair inh
Cc1ccc(C(=O)Nc2cccc(C(F)(F)F)c2)cc1NC(=O)c1c[nH]c2cc(C(F)(F)F)ccc2c1=O	0.9%	?	5.17µM*	15.1	38.2	?
Cc1c(C)n(Cc2ccccc2)c2ccc(C(=O)OCCCN(C)C)cc12	2.8%	20.6µM*	?	-4.5	-108.8*	?
CCn1cc[n+](C)c1P(c1ccccc1)c1ccccc1	5.4%	0.013µM*	0.651µM*	-9.7	0.0	10.1%
CCOc1ccc(NC(=O)c2cc(SC)ccc2Cl)cc1	-2.7%	16.4µM*	18.4µM*	5.6	-17.7	-24.2%
CC(C)(C)OC(=O)N1CCC(c2c(C(=O)NCc3ccc4c(c3)OCO4)cnn2-c2ccccc2Cl)CC1	3.2%	?	?	/	/	/
COc1ccc(NCC(=O)N/N=C/c2cc([N+](=O)[O-])ccc2N2CCCC2)cc1	8.1%	?	20.6µM*	-23.4	?	-5.6%
O=C(Nc1ccc(N2CCCCC2)cc1)c1ccccn1	8.1%	10.3µM*	16.4µM*	-102.2*	-3.2	?
OC(c1ccc(F)cc1)c1nc(-c2cncnc2)cs1 (centres undefined)	/	-23.8%	?	/	-86.0*	/
COc1ccc(-n2c(CNC(=O)c3ccc(OC)cc3OC)nnc2SC)cc1	/	-23.6%	16.0%[9.04 µM]	/	/	/
CC(=O)Nc1nnc(CCS(=O)(=O)c2ccc(Cl)cc2)s1	1.8%	-5.8%	21.9%	-0.1	0.0	-3.1%
CSCCC(NS(=O)(=O)c1ccc2c(c1)oc(=O)n2C)C(=O)N1CCN(c2cccc(Cl)c2)CC1 (centres undefined)	-0.9%	20.6µM*	?	/	/	/
Nc1nc(Cl)cc(Sc2ccc3ccccc3c2)n1	-1.0%	23.1µM*	14.6µM*	-6.8	-5.2	-14.6%
COc1ccc(O[C@H]2C=C[C@@H](c3ccccc3)O[C@H]2COC(=O)NCc2cccc3ccccc23)cc1	5.8%[21 µM]	/	/	/	/	/
COc1ccc(-c2ccc(C(c3c(C)[nH][nH]c3=O)c3c(C)[nH][nH]c3=O)o2)c([N+](=O)[O-])c1	6.7%	23.1µM*	?	?	-73.5*	?
OC(c1ccc(F)cc1)c1nc(-c2ccccc2)cs1 (centres undefined)	/	?	?	/	1.4	/
CC(=O)Nc1cccc(-c2ccnc3c2CC(C)(C(=O)NCCc2ccccc2)O3)c1 (centres undefined)	/	4.61µM*	5.8µM*	/	104.0	/
Cc1cc(Cl)c(OCCOCCN2CCN(C)CC2)c(Br)c1	/	?	?	-17.0	-13.1	-5.9%
N#Cc1ccccc1NC(=O)CSc1n[nH]c(=O)n1C1CC1	1.0%	-4.8%	12.3%	-6.2	-24.0	0.0%
COc1ccc(/C=C/C(=O)c2ccc(Cl)cc2)c(OC)c1	-3.9%	18.4µM*	-20.0%	16.3	0.0	?
Cc1ccc(Cl)cc1N1CCN(C(=O)CN2C(=O)CSc3c2c(C)nn3-c2ccccc2)CC1	3.2%	-20.6%	?	/	/	/
CN(C)c1ccc(/C=C/c2nc3ccccc3o2)cc1	/	?	8.7%	/	/	/
O=C(N/N=C/c1cn(-c2ccccc2)nc1-c1cccnc1)c1cccnc1	2.5%	-21.6%	-29.2%	11.1	?	?
Cc1ccc(NC(=O)C(NC2CCCC2)c2ccccc2)cc1Cl (centres undefined)	-2.7%	16.4µM*	?	20.6	?	-8.1%
CC1CCN(C(=O)CCc2nnc3ccc(N4CCC5(CC4)OCCO5)nn23)CC1	1.7%	13.9%	-2.7%	17.1	-7.9	4.6%
COC(=O)N[C@@H](CCc1ccccc1)/C(C(=O)OC)=C(\C)NCc1ccccc1	-3.1%	/	/	/	/	/
